In the supplement of paper PMC12632987:

B1: GBRAPL2_54_7376 (protein)
chain: MKKVEIEIDYIVEGDPAELARVEAVLKKELAEMEKTLKSKFNAKTTVSSEVEDGVLTTTVTVITDESHVDEVIDLALETAERVSAETGVKVSVVIGIKEL
B2: GBRAPL2_54_7382 (protein)
chain: AKKVRITIEFIVEGNEEELEKVKKVAKELSEELAKELKEKYGATSSISFEEENGVLTITIDVITDESAVDDVIDRALELKEEIEKKTGLKVSVVIGIEYL
B3: GBRAPL2_54_7373 (protein)
chain: MTKVLIEATFIAEGTPEELAEVRKVALEELEKLKKELKEKFGAESKISSEEEDGVLSVTVEITTEKENLDEVLDLLEETRERIAERTGRPVSLVIGIKEL
B4: GBRAPL2_54_7389 (protein)
chain: MKMIEIVIDYIAEGDDEELDKVEEVLLELLEEFKKELKEKYGATVEVSVEREDGVLTVTVTVIVKEEDVDDVIDLADKVAKEVEAKTGVKVSLVIGIKEL
B5: GBRAPL2_54_7388 (protein)
chain: MKKIRITVDFIAEGNDEELAKVEKVLLEELEKFKKELKEKFNAKTEISVERENGVLTITVDVITEEKDVDEVIDLADEVAKEVEKKTGVKVSVVIGIEEL
B6: GBRAPL2_54_7374 (protein)
chain: MKKVEITIDYVVEGNEEELEKVEKVLKKELEELKKKLESEFNAKTKISVERENGVLTIEVDVITDEKDVDKVIDLALETAKKVSEKTGVKVSVVIGIKEL
B7: GBRAPL2_54_7379 (protein)
chain: MKIVEVEITYLATGNEEELKKVEEVAKKKVEEFKKELEEKYGAKTTTSVEIEDGVLSYTVTVITKEENLDEVIDKALEMAKEIEKETGVKVSVVIGTKEL
B8: GBRAPL2_54_7375 (protein)
chain: MKKVEIEIDYIVEGNEEELKKVREVLKKELEKMKKELEEKFNATVEVSEEYENGVLTVTVKVIVDEEHVDEVIDLALETAERVSKETGVKVNVVIGIKEL
B9: GBRAPL2_54_7386 (protein)
chain: MKKVNITIDFVAEGDPETLAKVEEVAEKEIEKMEEELKEKYGAETERSVEREDGVLTVTVDVTVPEEAVDDVIDLALETAERISKETGVKVSVVIGAEEL
B10: GBRAPL2_54_7383 (protein)
chain: AKKIEIEIDYIVEGDKESLEKVKKVFTELSKKMAEELKEKYGAETKIEFEEENGVLTGTITVITDESHVDEVIDRALELKKEIEKKTGLKVNVVIGIKEL
B11: GBRAPL2_54_7380 (protein)
chain: MKKVLITGEFIVEGDEESLEKVKKVAEEKSKELSEELKKKYGAESTISFEEEDGVLYITIDIITDEEAVDDVIDKLEELKKEIEKETGLKVSLVIGIEYL
B12: GBRAPL2_54_7387 (protein)
chain: MKIIEIEIDYIAEGDDETLDKVEKVALEEIEKLKKELKEKYGAETEIEVEREDGVLSVTVTVITKEENVDEVIDLAEETAKEISEKTGIKVSVVIGLKEL
B13: GBRAPL2_54_7381 (protein)
chain: AKKVEIVADFIVEGTPEELAKVEKVATELSKKLAEELAAKYGATSTLSFEREDGVLLLTVTIVTDESAVDDVLDRLEELRDEIEKRTGVKVNLVIGIKEL
B14: GBRAPL2_54_7385 (protein)
chain: MTKVLVEIDFLVEGDEEELAEVEKVLLEEIEKMKKELKEKYGAEVTVEVEREDGRLLVTVTVLTPKEAVDDVIDLAEKMRDEVEAKTGVKVHVVIGIEEL
B15: GBRAPL2_54_7377 (protein)
chain: MKKVEITIDYIVEGDEEELKRVREVLEKELEKMEKELKEKFNAKTEVSVEVEDGVLTVTVDVIVDEKDVDKVIDLALKTAEEVSKKTGVKVNVVIGIKEL
B16: GBRAPL2_54_7378 (protein)
chain: MKIVEVEVDYIAQGNDEELEKVEKVAKEELAKLTEELAKKYGAKTTTSVEREDGVLSVTLTVIVKESDLDAVIDLALETAKRIEEKTGVKVSVVIGTKEL

target: GABARAPL2, P60520; experiment: median log2 fold change of GCK-ALFA target abundance (FLAG IP / Myc IP barcode read proportion) (log2 ratio); each designed protein is fused to an ALFA-tag nanobody in HEK293 cells to bring the named protein to FLAG-tagged glucokinase (GCK); Myc marks an untargeted standard; higher = target protein stabilised (more abundant); conditions: target protein: 3xFLAG-MCP-GCK-ALFA reporter; HEK293 landing pad (RPLP)
How it was run: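 Binders fused to an ALFA nanobody were recombined as a library into HEK293 landing-pad cells, which were induced with 2 μg mL^−1 doxycycline and then transfected to express a FLAG-tagged target and a Myc-tagged standard. After 48 h, circular RNA barcodes recovered by anti-FLAG and anti-Myc immunoprecipitation of lysates were reverse transcribed, amplified and sequenced. Each binder's target abundance is the median log2 ratio of FLAG to Myc barcode read proportions, from barcodes present at ≥10^−7 in both replicates, binders carrying ≥3 barcodes per replicate, a 10^−6 pseudocount and pooled replicates.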

Sequence of GABARAPL2, P60520 (P60520 whole entry, the tested form may be a part): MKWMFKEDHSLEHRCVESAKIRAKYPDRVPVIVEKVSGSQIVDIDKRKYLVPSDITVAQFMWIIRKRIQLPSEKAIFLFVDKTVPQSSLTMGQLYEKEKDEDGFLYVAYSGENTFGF

Binder	median log2 fold change
B1	-0.212
B2	0.121
B3	0.0324
B4	-0.265
B5	-0.363
B6	-0.179
B7	-0.192
B8	-0.389
B9	-0.458
B10	-0.128
B11	0.0537
B12	-0.429
B13	-0.18
B14	0.154
B15	-0.193
B16	-0.111
